From PubChem BioAssay AID1159580 (chemical genetic matrix, 2015)
Out of some 5,500 compounds screened, about 2,000 (36%) were called active. Another 18% or so got no clear call; they are omitted. Cut-off read from the data, not from the text of the source: active = normalized growth mostly below about 0.91 (no sharp cut-off); inconclusive = no clear call, values can overlap the other calls; inactive = mostly above about 0.92. The list shows a part of the results.

Assay: chemical genetic growth profiling, strain panel (AID 1159580);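 note: tested at 20 µM; growth read once vehicle control cultures reached saturation at 30 °C; 1 = growth at the plate median or of vehicle wells; lower values mean less growth of the strain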
Conditions: S. cerevisiae deletion strains, growth OD
[1] = locus YHR030C, strain SLT2, hits give low values

Measured: normalized growth

O=C1CC(=O)CC(c2ccc(Cl)c(Cl)c2)C1
inactive: locus YAL013W, strain DEP1, hits give low values 0.982 | locus YBR229C, strain ROT2, hits give low values 0.998 | locus YDL101C, strain DUN1, hits give low values 1.02 | locus YDR150W, strain NUM1, hits give low values 1.04 | locus YEL061C, strain CIN8, hits give low values 0.978 | locus YGR078C, strain PAC10, hits give low values 0.997 | [1] 1.04 | locus YHR087W, strain rtc3, hits give low values 0.98 | locus YJR043C, strain POL32, hits give low values 1.01 | locus YJR075W, strain HOC1, hits give low values 1.01 | locus YKL190W, strain CNB1, hits give low values 0.998 | locus YLR039C, strain RIC1, hits give low values 0.959 | locus YLR058C, strain SHM2 (second series), hits give low values 0.985 | locus YLR085C, strain ARP6, hits give low values 0.983 | locus YLR262C, strain YPT6, hits give low values 0.949 | locus YML094W, strain GIM5, hits give low values 0.99 | locus YMR219W, strain ESC1, hits give low values 0.991 | locus YMR263W, strain SAP30, hits give low values 1.01 | locus YMR307W, strain GAS1, hits give low values 1.02 | locus YNL153C, strain GIM3, hits give low values 0.997 | locus YNL298W, strain CLA4 (second series), hits give low values 1 | locus YNL322C, strain KRE1, hits give low values 0.976 | locus YNR030W, strain Alg12, hits give low values 1 | locus YPL055C, strain LGE1, hits give low values 1.15 | locus YPL241C, strain CIN2, hits give low values 1.01 | locus YPR135W, strain CTF4, hits give low values 1.22

CCCc1nc(C)c2c(=O)[nH]c(-c3cc(S(=O)(=O)N4CCN(CC)CC4)ccc3OCC)nn12
inactive: locus YAL021C, strain ccr4, hits give low values 0.961 | locus YAL026C, strain drs2, hits give low values 0.944 | locus YAL030W, strain snc1, hits give low values 0.947 | locus YBL061C, strain skt5, hits give low values 0.979 | locus YBR009C, strain hhf1, hits give low values 0.975 | locus YBR023C, strain chs3, hits give low values 0.974 | locus YBR171W, strain sec66, hits give low values 0.967 | locus YBR231C, strain swc5, hits give low values 0.97 | locus YBR279W, strain paf1, hits give low values 0.981 | locus YCL011C, strain gbp2, hits give low values 0.974 | locus YCL016C, strain dcc1, hits give low values 0.974 | locus YCL061C, strain MRC1, hits give low values 0.952 | locus YCL069W, strain vba3, hits give low values 0.988 | locus YCR088W, strain abp1, hits give low values 0.98 | locus YDL005C, strain med2, hits give low values 0.98 | locus YDL040C, strain nat1, hits give low values 0.985 | locus YDR001C, strain nth1, hits give low values 0.964 | locus YDR069C, strain doa4, hits give low values 0.951 | locus YDR137W, strain rgp1, hits give low values 0.915 | locus YDR159W, strain sac3, hits give low values 0.93 | locus YDR195W, strain ref2 0.938 | locus YDR297W, strain sur2, hits give low values 0.984 | locus YDR334W, strain swr1, hits give low values 0.913 | locus YDR335W, strain msn5, hits give low values 0.97 | locus YDR392W, strain spt3, hits give low values 0.964 | locus YEL003W, strain gim4, hits give low values 0.969 | locus YEL037C, strain rad23, hits give low values 0.985 | locus YEL061C, strain CIN8 (second series), hits give low values 0.973 | locus YER015W, strain faa2, hits give low values 0.983 | locus YER016W, strain bim1, hits give low values 0.973 | locus YER111C, strain swi4, hits give low values 0.972 | locus YER155C, strain BEM2 (second series), hits give low values 0.945 | locus YFR010W, strain ubp6, hits give low values 0.943 | locus YGL167C, strain pmr1, hits give low values 0.957 | locus YGL173C, strain kem1, hits give low values 0.949 | locus YGL227W, strain vid30, hits give low values 0.965 | locus YGL240W, strain doc1, hits give low values 0.921 | locus YGL253W, strain hxk2, hits give low values 0.971 | locus YHR013C, strain ard1, hits give low values 0.931 | locus YHR027C, strain rpn1, hits give low values 0.942 | [1] 1.08 | locus YHR079C, strain IRE1, hits give low values 1.07 | locus YHR142W, strain chs7, hits give low values 0.971 | locus YJL092W, strain hpr5, hits give low values 0.96 | locus YJL095W, strain BCK1 (second series), hits give low values 0.974 | locus YJL095W, strain BCK1, hits give low values 1.01 | locus YJL115W, strain asf1, hits give low values 0.943 | locus YJL129C, strain trk1, hits give low values 0.969 | locus YJL154C, strain vps35, hits give low values 0.97 | locus YJL164C, strain tpk1, hits give low values 0.948 | locus YJL166W, strain qcr8, hits give low values 0.969 | locus YJL187C, strain SWE1, hits give low values 0.972 | locus YJR066W, strain TOR1, hits give low values 0.979 | locus YKL160W, strain elf1, hits give low values 0.987 | locus YKR026C, strain gcn3, hits give low values 0.973 | locus YKR091W, strain srl3, hits give low values 0.977 | locus YLL001W, strain dnm1, hits give low values 0.973 | locus YLL026W, hits give low values 0.947 | locus YLL041C, strain sdh2, hits give low values 0.96 | locus YLR027C, strain aat2, hits give low values 0.953 | locus YLR113W, strain HOG1, hits give low values 0.997 | locus YLR221C, strain rsa3, hits give low values 0.978 | locus YLR258W, strain gsy2, hits give low values 0.983 | locus YLR262C, strain YPT6 (second series), hits give low values 0.979 | locus YLR320W, strain mms22, hits give low values 0.964 | locus YLR342W, strain FKS1, hits give low values 0.98 | locus YLR357W, strain rsc2, hits give low values 0.937 | locus YLR370C, strain arc18, hits give low values 0.966 | locus YLR384C, strain iki3, hits give low values 0.95 | locus YML120C, strain ndi1, hits give low values 0.981 | locus YMR058W, strain fet3, hits give low values 0.954 | locus YMR125W, strain sto1, hits give low values 0.969 | locus YMR129W, hits give low values 0.981 | locus YMR205C, strain PFK2, hits give low values 0.944 | locus YMR231W, strain pep5, hits give low values 0.978 | locus YNL071W, strain lat1, hits give low values 0.988 | locus YNL183C, strain NPR1, hits give low values 0.967 | locus YNL209W, strain ssb2, hits give low values 0.978 | locus YNL248C, strain rpa49, hits give low values 0.966 | locus YNL322C, strain KRE1 (second series), hits give low values 0.956 | locus YNR049C, strain mso1, hits give low values 0.967 | locus YOR001W, strain rrp6, hits give low values 0.956 | locus YOR070C, strain gyp1, hits give low values 0.983 | locus YOR080W, strain dia2, hits give low values 0.967 | locus YOR083W, strain WHI5, hits give low values 0.946 | locus YOR106W, strain vam3, hits give low values 0.955 | locus YOR231W, strain MKK1, hits give low values 1.05 | locus YOR265W, strain rbl2, hits give low values 0.98 | locus YOR270C, strain vph1, hits give low values 0.992 | locus YOR290C, strain snf2, hits give low values 0.938 | locus YPL051W, strain arl3, hits give low values 0.975 | locus YPL078C, strain atp4, hits give low values 0.97 | locus YPL106C, strain sse1, hits give low values 0.868 | locus YPL240C, strain hsp82, hits give low values 0.973 | locus YPL256C, strain CLN2, hits give low values 1.09
